{"source": "PubChem BioAssay AID1508600", "about": "(Functional Genomics Laboratory (NCATS/FGL), 2020)", "note": "Out of some 53,000 sequences screened, about 3,700 (7%) were called active.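 The calls were made as follows: active = gene knockdowns whose robust z-score for IL-1 alpha signal is at least 2 or at most -2, so actives lie on both sides; inactive = the rest.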 The sample as a whole holds a higher share of actives than the screen did.", "data": [{"assay": "Components of the Cytosolic LPS Sensing Pathway: Gene Identification via Genome-wide siRNA Screen;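 also: robust z of the log signal after scaling to non-targeting control siRNA wells of the plate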", "conditions": "RAW264.7 macrophages, IL-1a HTRF, actives lie on both sides, screened at 100 nM (by protocol), cells primed 5 h with Pam3CSK4 first", "summary_of_the_method": "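Supernatant IL-1a by HTRF from RAW264.7 cells primed with Pam3CSK4 (5 hours) and transfected with LipidA (24 hour) after 48h siRNA knockdown at 100 nM; cell viability checked with CellTiter-Glo.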", "values": [{"sequence": "GGGAAAUCCGAUAUUCCCUTT against Lats2", "z-score": "1.1 (inactive)"}, {"sequence": "CCGGGAAACCAACAAAUCATT against Rbmxl1", "z-score": "2.19 (active)"}, {"sequence": "GGAAGAAGAAGAUAAAGCGTT against Grk6", "z-score": "0.184 (inactive)"}, {"sequence": "GGACUCUGAUCUCUAUCAGTT against Tac2", "z-score": "-0.357 (inactive)"}, {"sequence": "GGGCAACUUUGAGUUCGAATT against Dok2", "z-score": "0.294 (inactive)"}, {"sequence": "GGGACUUUAAAAAAGACUCTT against Olfr1366", "z-score": "2.1 (active)"}, {"sequence": "GGAGACAGAAAGAGAAAAGTT against Pou3f2", "z-score": "-0.578 (inactive)"}, {"sequence": "GGUGGCACUCUUUCAGAUCTT against Dennd1a", "z-score": "2.08 (active)"}, {"sequence": "GGCUUUAAAGAAUGAUUCATT against Cfap97", "z-score": "0.197 (inactive)"}, {"sequence": "CCAAUUACCUGAAUAAAGCTT against Epb41l5", "z-score": "1.19 (inactive)"}, {"sequence": "GGUUCGACGAAGAUCAGAGTT against Akap1", "z-score": "-0.634 (inactive)"}, {"sequence": "GGGUGAUAAAAUUCAGAUUTT against Gpr88", "z-score": "2.07 (active)"}, {"sequence": "CCUGCAUUAGCAUGUUAGGTT against Gfral", "z-score": "-0.483 (inactive)"}, {"sequence": "GGCUGUAAUGACGAAUACATT against Naa25", "z-score": "0.764 (inactive)"}, {"sequence": "CCUGAUUGUCUUCAAUGGGTT against Cant1", "z-score": "-0.84 (inactive)"}, {"sequence": "GCUUAUAGUUCAGUUUUUGTT against Ints8", "z-score": "0.835 (inactive)"}, {"sequence": "GGAAUCCUUUCCUAAAUUGTT against Lin9", "z-score": "0.745 (inactive)"}, {"sequence": "GGAGAAUAUGUCGUCAUGATT against Gabra3", "z-score": "-1.09 (inactive)"}, {"sequence": "GCCACGAGUUCUUUGAAGCTT against Ubxn6", "z-score": "-0.15 (inactive)"}, {"sequence": "GCAUGCGCCCUAAAGGAAATT against Zmynd15", "z-score": "0.687 (inactive)"}, {"sequence": "GGCUCUUGAAAAAAACCCATT against Utp11", "z-score": "0.441 (inactive)"}, {"sequence": "GGAGUUGUGGAAUUCUCUATT against Extl2", "z-score": "-1.3 (inactive)"}, {"sequence": "GGAAUAUCGGACUUUUUCATT against Mis18bp1", "z-score": "0.635 (inactive)"}, {"sequence": "CCUUCAACAGAUCUAGAGUTT against Rexo1", "z-score": "2.36 (active)"}, {"sequence": "GGGAAACAAGCAUCUUCUGTT against Bmp5", "z-score": "-0.474 (inactive)"}, {"sequence": "GCCGACUGGUUAAAUACAUTT against Nme3", "z-score": "5.79 (active)"}, {"sequence": "CCCAGUUAGAAUUGUUAUCTT against Snx16", "z-score": "1.29 (inactive)"}, {"sequence": "GGAAAGUACCCUAGGAGUUTT against 4921509C19Rik", "z-score": "-1.6 (inactive)"}, {"sequence": "GGUUUCGAGAAAACAACAATT against Miip", "z-score": "0.566 (inactive)"}, {"sequence": "GCGGAAGCGUGAAUCCAAATT against Tigd3", "z-score": "3.13 (active)"}, {"sequence": "GCCGACAGAUUGAAAUUCGTT against Supv3l1", "z-score": "2.79 (active)"}, {"sequence": "GCAAAACACACUGAUGGUGTT against Stx16", "z-score": "0.835 (inactive)"}, {"sequence": "CCUGCUUCUCUACAACCAUTT against Olfr1209", "z-score": "-0.817 (inactive)"}, {"sequence": "CGAUGCUGUGGAACUGCACTT against Ptgfrn", "z-score": "0.417 (inactive)"}, {"sequence": "CCUUGUAGCUCUGAGGAUATT against Teddm3", "z-score": "-0.529 (inactive)"}, {"sequence": "GGCUGGAGAAGUAAUGAUATT against Sp100", "z-score": "0.62 (inactive)"}, {"sequence": "GGAGGUGUUAGAUUUUGACTT against Asrgl1", "z-score": "-0.295 (inactive)"}, {"sequence": "CGGCACACUAAGAAACGGATT against Odf3l1", "z-score": "0.152 (inactive)"}, {"sequence": "GCAUGGUUUAAUGGCUCGGTT against Atpsckmt", "z-score": "-1.93 (inactive)"}, {"sequence": "GGGCUCUGUGGAAAUCAUGTT against Rnf187", "z-score": "-0.043 (inactive)"}, {"sequence": "GGAAUGGACAAAAUGAUUCTT against Cct4", "z-score": "1.53 (inactive)"}, {"sequence": "GGGCAAAUUAGAGACCAAGTT against Nwd2", "z-score": "0.692 (inactive)"}, {"sequence": "GCUUUUGACACUUAUAUGATT against Ptk7", "z-score": "-0.299 (inactive)"}, {"sequence": "GGAAGGUCAAGUCUUUUCUTT against Tesk1", "z-score": "1.46 (inactive)"}, {"sequence": "GCCUCGAUUGGCCACAUUUTT against Atp5l", "z-score": "4.61 (active)"}, {"sequence": "GGUCCAUUAGCUAAAUCUUTT against Mysm1", "z-score": "1.87 (inactive)"}, {"sequence": "GCAAAACCUAACUAUGUUUTT against Mterf3", "z-score": "-0.879 (inactive)"}, {"sequence": "GGAGCACAGUCUCAUGAAUTT against A130014H13Rik", "z-score": "-1.44 (inactive)"}, {"sequence": "GGCUUCUGGUACAUUAUUGTT against Lcn10", "z-score": "-1.23 (inactive)"}, {"sequence": "GCAACGUGUCUUUUCAAACTT against P2ry10b", "z-score": "-0.223 (inactive)"}, {"sequence": "GACCAAAGCACUGACUAUGTT against Lyz2", "z-score": "-0.184 (inactive)"}, {"sequence": "GGAAGGUACCAGGUGAUUGTT against Nmnat3", "z-score": "-1.89 (inactive)"}, {"sequence": "GGAGCAUCAUUAUUCUGCATT against Gm527", "z-score": "-0.0903 (inactive)"}, {"sequence": "GGUAGAGGUGGAAUGUAGCTT against Qprt", "z-score": "1.36 (inactive)"}, {"sequence": "GCUCGAACAUCUCUUGGUCTT against Capn9", "z-score": "0.186 (inactive)"}, {"sequence": "GGAUCUAUCUCUAGUCCCGTT against Zfp358", "z-score": "-1.74 (inactive)"}, {"sequence": "CCGAGAACUACCUGUGUAATT against Unc119b", "z-score": "0.266 (inactive)"}, {"sequence": "GCAUUUCACCGUCAUGAACTT against Ttll12", "z-score": "-2.55 (active)"}, {"sequence": "GCUUAGAUCUUACCCACCCTT against Ptcra", "z-score": "2.52 (active)"}, {"sequence": "CCAGCUAUGAAUCAGAAUGTT against Bend6", "z-score": "2.6 (active)"}, {"sequence": "GCACGGAAGACUUACGAACTT against Cstf3", "z-score": "0.439 (inactive)"}, {"sequence": "GGGCAAUGAUUUCGCCUUCTT against Ninj1", "z-score": "0.337 (inactive)"}, {"sequence": "GGAAGAAGUUGGAGAUGUUTT against Hsd17b11", "z-score": "-0.629 (inactive)"}, {"sequence": "GUGCAAACGGCAAACAUUCTT against 1700001G17Rik", "z-score": "1.89 (inactive)"}, {"sequence": "GCGAAUUACUAUGUACCUATT against Sqor", "z-score": "1.75 (inactive)"}, {"sequence": "GCAGCUAAGCACUGGAAAATT against Coq4", "z-score": "0.318 (inactive)"}, {"sequence": "GGUUUCUAUAAAUCUCCCUTT against Eif4b", "z-score": "0.895 (inactive)"}, {"sequence": "GGAAGCGUGGAAGUCUACGTT against Kcnj16", "z-score": "0.277 (inactive)"}, {"sequence": "GCAGACGACAAGUUCUACATT against Tbcb", "z-score": "-0.666 (inactive)"}]}]}
